# Test results as given in PMC5540273 (PLoS ONE, 2017).
# Assays:
# Conditions in all cases: concentration: 1 μM,replicates: in singlicate; n = 1
# PRKD3 = tested on: PRKD3
# PRKG1 = tested on: PRKG1
# PRKG2 = tested on: PRKG2
# PRKR = tested on: T1, PRKR
# T1 construct: gene EIF2AK2
# PRKX = tested on: PRKX
# PRP4 = tested on: PRP4
# QSK = tested on: QSK
# RAF1 = tested on: RAF1
# RET = tested on: RET
# RIOK1 = tested on: RIOK1
# RIOK2 = tested on: RIOK2
# RIOK3 = tested on: RIOK3
# RIPK1 = tested on: RIPK1
# RIPK2 = tested on: RIPK2
# RIPK4 = tested on: RIPK4
# RIPK5 = tested on: RIPK5
# ROCK1 = tested on: ROCK1
# ROCK2 = tested on: ROCK2
# ROS1 = tested on: ROS1
# PYK2 = tested on: T2, PYK2
# T2 construct: gene PTK2B
# 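Further: KINOMEscan kinase panel screen.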
structure (smiles),measurement,setting,value
Cc1ccc(-n2nc(C(C)(C)C)cc2NC(=O)Nc2ccc(OCCN3CCOCC3)c3ccccc23)cc1 [GW839464],%Inh,PRKD3,16%
same,%Inh,PRKG1,0%
same,%Inh,PRKG2,3%
same,%Inh,PRKR,8%
same,%Inh,PRKX,0%
same,%Inh,PRP4,15%
same,%Inh,QSK,1%
same,%Inh,RAF1,26%
same,%Inh,RET,54%
same,%Inh,RIOK1,54%
same,%Inh,RIOK2,0%
same,%Inh,RIOK3,8%
same,%Inh,RIPK1,29%
same,%Inh,RIPK2,0%
same,%Inh,RIPK4,0%
same,%Inh,RIPK5,0%
same,%Inh,ROCK1,0%
same,%Inh,ROCK2,0%
same,%Inh,ROS1,0%
C=CC(=O)Nc1cc2c(Nc3ccc(F)c(Cl)c3)ncnc2cc1OCCCN1CCOCC1 [GW781483],%Inh,PRKD3,0%
same,%Inh,PRKG1,0%
same,%Inh,PRKG2,31%
same,%Inh,PRKR,0%
same,%Inh,PRKX,0%
same,%Inh,PRP4,0%
same,%Inh,PYK2,1%
same,%Inh,QSK,1%
same,%Inh,RAF1,0%
same,%Inh,RET,38%
same,%Inh,RIOK1,54%
same,%Inh,RIOK2,10%
same,%Inh,RIOK3,46%
same,%Inh,RIPK1,8%
same,%Inh,RIPK2,53%
same,%Inh,RIPK4,26%
same,%Inh,RIPK5,4%
same,%Inh,ROCK1,42%
same,%Inh,ROCK2,0%
same,%Inh,ROS1,4%
C[C@@H](Oc1cc(-c2cnn(C3CCNCC3)c2)cnc1N)c1c(Cl)ccc(F)c1Cl,%Inh,PRKD3,63%
same,%Inh,PRKG1,0%
same,%Inh,PRKG2,3%
same,%Inh,PRKR,26%
same,%Inh,PRKX,35%
same,%Inh,PRP4,0%
same,%Inh,PYK2,80%
same,%Inh,QSK,0%
same,%Inh,RAF1,0%
same,%Inh,RIOK1,39%
same,%Inh,RIOK2,0%
same,%Inh,RIOK3,50%
same,%Inh,RIPK1,6%
same,%Inh,RIPK2,32%
same,%Inh,RIPK4,34%
same,%Inh,RIPK5,80%
same,%Inh,ROCK1,5%
same,%Inh,ROCK2,20%
CCN(CC)CCCCNc1ncc2cc(-c3c(Cl)cccc3Cl)c(NC(=O)NC(C)(C)C)nc2n1,%Inh,PRKD3,25%
same,%Inh,PRKG1,2%
same,%Inh,PRKG2,7%
same,%Inh,PRKR,0%
same,%Inh,PRKX,0%
same,%Inh,PRP4,0%
same,%Inh,PYK2,4%
same,%Inh,QSK,39%
same,%Inh,RAF1,87%
same,%Inh,RET,96.5%
same,%Inh,RIOK1,0%
same,%Inh,RIOK2,6%
same,%Inh,RIOK3,0%
same,%Inh,RIPK1,17%
same,%Inh,RIPK2,54%
same,%Inh,RIPK4,0%
same,%Inh,RIPK5,26%
same,%Inh,ROCK1,0%
same,%Inh,ROCK2,9%
same,%Inh,ROS1,43%
Nc1nc(Nc2ccccc2)cc(-c2ccc3c(N)n[nH]c3c2)n1 [GSK2225749],%Inh,PRKD3,0%
same,%Inh,PRKG1,12%
same,%Inh,PRKG2,45%
same,%Inh,PRKR,3%
same,%Inh,PRKX,57%
same,%Inh,PRP4,60%
same,%Inh,PYK2,0%
same,%Inh,QSK,0%
same,%Inh,RAF1,0%
same,%Inh,RET,6%
same,%Inh,RIOK1,98.5%
same,%Inh,RIOK2,54%
same,%Inh,RIOK3,76%
same,%Inh,RIPK1,0%
same,%Inh,RIPK2,0%
same,%Inh,RIPK4,44%
same,%Inh,RIPK5,0%
same,%Inh,ROCK2,45%
same,%Inh,ROS1,0%
CC(C)Nc1cc(-c2ccc3c(N)n[nH]c3c2)nc(N)n1 [GSK2221681],%Inh,PRKD3,0%
same,%Inh,PRKG1,0%
same,%Inh,PRKG2,42%
same,%Inh,PRKR,0%
same,%Inh,PRKX,79%
same,%Inh,PRP4,7%
same,%Inh,PYK2,0%
same,%Inh,QSK,0%
same,%Inh,RAF1,0%
same,%Inh,RET,0%
same,%Inh,RIOK1,94.1%
same,%Inh,RIOK2,19%
same,%Inh,RIOK3,66%
same,%Inh,RIPK1,0%
same,%Inh,RIPK2,0%
same,%Inh,RIPK4,66%
same,%Inh,RIPK5,0%
same,%Inh,ROCK1,7%
same,%Inh,ROCK2,41%
same,%Inh,ROS1,5%
COc1ccc(C[C@@H](CN)NC(=O)c2cc(Br)c(-c3ccnc4[nH]ccc34)s2)cc1.Cl.Cl [GSK1389063],%Inh,PRKD3,94.4%
same,%Inh,PRKG1,98.7%
same,%Inh,PRKG2,98.9%
same,%Inh,PRKR,1%
same,%Inh,PRKX,94.2%
same,%Inh,PRP4,18%
same,%Inh,PYK2,47%
same,%Inh,QSK,0%
same,%Inh,RAF1,5%
same,%Inh,RET,98.4%
same,%Inh,RIOK1,89%
same,%Inh,RIOK2,49%
same,%Inh,RIOK3,80%
same,%Inh,RIPK1,0%
same,%Inh,RIPK2,4%
same,%Inh,RIPK4,36%
same,%Inh,RIPK5,28%
same,%Inh,ROCK1,100%
same,%Inh,ROCK2,95.2%
same,%Inh,ROS1,59%
CNC(=O)c1ccccc1Sc1ccc2c(/C=C/c3ccccn3)n[nH]c2c1,%Inh,PRKD3,0%
same,%Inh,PRKG1,0%
same,%Inh,PRKG2,0%
same,%Inh,PRKR,0%
same,%Inh,PRKX,9%
same,%Inh,PRP4,0%
same,%Inh,PYK2,20%
same,%Inh,QSK,0%
same,%Inh,RAF1,3%
same,%Inh,RIOK1,2%
same,%Inh,RIOK2,0%
same,%Inh,RIOK3,0%
same,%Inh,RIPK1,12%
same,%Inh,RIPK2,22%
same,%Inh,RIPK4,0%
same,%Inh,RIPK5,11%
same,%Inh,ROCK1,5%
same,%Inh,ROCK2,17%
same,%Inh,ROS1,45%
Cl.Oc1cc(-c2nc(-c3ccccc3)[nH]c2-c2ccncc2)ccc1Cl [SB-386023],%Inh,PRKD3,0%
same,%Inh,PRKG1,15%
same,%Inh,PRKG2,0%
same,%Inh,PRKR,0%
same,%Inh,PRKX,0%
same,%Inh,PRP4,0%
same,%Inh,PYK2,6%
same,%Inh,QSK,33%
same,%Inh,RAF1,97.9%
same,%Inh,RET,66%
same,%Inh,RIOK1,0%
same,%Inh,RIOK2,5%
same,%Inh,RIOK3,0%
same,%Inh,RIPK1,0%
same,%Inh,RIPK2,78%
same,%Inh,RIPK4,17%
same,%Inh,RIPK5,21%
same,%Inh,ROCK1,1%
same,%Inh,ROCK2,6%
same,%Inh,ROS1,19%
Cl.Cl.NC[C@H](Cc1ccc(C(F)(F)F)cc1)NC(=O)c1cc(Br)c(-c2ccnc3[nH]ccc23)s1 [GSK1487252],%Inh,PRKD3,81%
same,%Inh,PRKG1,98.1%
same,%Inh,PRKG2,98.7%
same,%Inh,PRKR,0%
same,%Inh,PRKX,96%
same,%Inh,PRP4,22%
same,%Inh,PYK2,13%
same,%Inh,QSK,14%
same,%Inh,RAF1,10%
same,%Inh,RET,74%
same,%Inh,RIOK1,35%
same,%Inh,RIOK2,0%
same,%Inh,RIOK3,12%
same,%Inh,RIPK1,0%
same,%Inh,RIPK2,0%
same,%Inh,RIPK4,19%
same,%Inh,RIPK5,0%
same,%Inh,ROCK1,98.2%
same,%Inh,ROCK2,99.5%
same,%Inh,ROS1,44%
